{"source": "PubChem BioAssay", "data": [{"assay": "binders of probe aHhip on microarray, primary screen, stem cell growth factor project, biochemical, small-molecule microarray, fluorescence 635/667 (AID 1087);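 note: score merges spot fluorescence at 667nm with spot signal to noise ratio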", "settings": "higher = more signal", "values": [{"smiles": "C[C@@H]1CCC2C(=O)N(Cc3ccccc3)C[C@@H](O)CN2[C@H]1c1ccc(Br)cc1", "note": "(stereo not given in full)", "composite z-score": -0.0618}, {"smiles": "CCOC(=O)CCN1C(=O)[C@H]2[C@H]3[C@H](O)[C@H](O)CC(=O)[C@H]3CC[C@H]2C1=O", "composite z-score": -0.132}, {"smiles": "C#CCCCON=C1C[C@@H](O)[C@@H](O)[C@@H]2[C@@H]3C(=O)N(CCC(=O)OCC)C(=O)[C@@H]3CC[C@@H]12", "composite z-score": -0.12}, {"smiles": "O=C1[C@H]2[C@H]3[C@H](O)[C@H](O)CC(=NOCc4ccccc4)[C@H]3CC[C@H]2C(=O)N1C[C@@H]1CCCO1", "composite z-score": -0.123}, {"smiles": "C#CCCCON=C1C[C@@H](O)[C@@H](O)[C@@H]2[C@@H]3C(=O)N([C@@H](C)c4ccccc4)C(=O)[C@@H]3CC[C@H]12", "composite z-score": -0.0994}, {"smiles": "CCOC(=O)[C@H](Cc1ccccc1)NC(=O)CCC1CC(OC(=O)NCc2ccc3c(c2)OCO3)CC2(CCCC(COC(=O)NCc3cccc(C(F)(F)F)c3)O2)O1", "note": "(stereo not given in full)", "composite z-score": -0.0645}, {"smiles": "C=CC[C@@H]1C=C[C@H](ON=C(C)CCN2CCc3nc(CC)c(CC)cc3C2)[C@@H](CO)O1", "composite z-score": -0.123}, {"smiles": "O=C1C2C=CC(C(O)c3ccc([N+](=O)[O-])cc3)N(Nc3ccc([N+](=O)[O-])cc3)C2C(=O)N1c1ccccc1", "note": "(stereo not given)", "composite z-score": 0.178}, {"smiles": "CC(C)[C@H](NC(=O)OC(C)(C)C)[C@@H](O)CC(=O)OC(C)(C)C", "composite z-score": 0.0881}, {"smiles": "NCCCCCNC(=O)[C@@H]1C[C@@H]2C(=O)N3CCC[C@H]3C(=O)N2[C@@H]1c1cccc(OCCO)c1", "composite z-score": 0.309}, {"smiles": "COC(=O)CC=C[C@H](C)[C@@H](OCc1ccccc1Br)C(C)C", "composite z-score": -0.306}, {"smiles": "COc1ccc([Si](C)(C)[C@H]2[C@H](CCO)O[C@@]3(C(=O)N(Cc4cccc(NC(=O)[C@H](C)O)c4)c4ccccc43)[C@@H]2C)cc1", "composite z-score": 0.212}, {"smiles": "CCOC(=O)CCN1C(=O)[C@H]2[C@H]3[C@H](O)C=CC(=O)[C@@H]3CC[C@H]2C1=O", "composite z-score": -0.374}, {"smiles": "CCN1C(=O)[C@H]2[C@H]3[C@H](O)[C@H](O)CC(=NOC[C@@H](C)[C@H](OCc4ccccc4)C(C)C)[C@@H]3CC[C@H]2C1=O", "composite z-score": -0.169}, {"smiles": "CO[C@H]1COC(=O)[C@H](C)COC(=O)CC=C[C@@H](C)[C@H](OC)COC(=O)CC=C[C@@H]1C", "composite z-score": 0.0854}, {"smiles": "C=C(CCCC)C(=O)CC[C@@H](OC(C)=O)c1cccc(OCCO)c1", "composite z-score": -0.0994}, {"smiles": "C[C@H](c1ccccc1)N1C(=O)[C@H]2[C@@H]3C(=CC[C@H]2C1=O)C(=O)[C@H]1O[C@H]1[C@H]3O", "composite z-score": -0.289}, {"smiles": "CC(C)CON=C1C[C@@H](O)[C@@H](O)[C@@H]2[C@@H]3C(=O)N(C[C@@H]4CCCO4)C(=O)[C@@H]3CC[C@H]12", "composite z-score": -0.406}, {"smiles": "CCOC(=O)C1=CC[C@H]2C(=O)N(CC)C(=O)[C@@H]12", "composite z-score": 0.176}, {"smiles": "C#CCCCON=C1C[C@@H](O)[C@@H](O)[C@@H]2[C@@H]3C(=O)N(c4cccc(Oc5ccccc5)c4)C(=O)[C@@H]3CC[C@@H]12", "composite z-score": -0.334}, {"smiles": "CC(CCN1CCc2nc(-c3ccccc3)c(-c3ccccc3)cc2C1)=NOC(C)CN1CCCCc2nc(C)c(C)cc21", "note": "(stereo not given)", "composite z-score": 0.115}, {"smiles": "CCOC(=O)[C@H](CC(C)C)NC(=O)CCC1CC(OC(=O)NCc2cccc3ccccc23)CC2(CCCC(COC(=O)NCCc3ccccc3OC)O2)O1", "note": "(stereo not given in full)", "composite z-score": -0.134}, {"smiles": "COc1cccc([C@@H]2Oc3ccc(Br)cc3C(=O)[C@H]2O)c1", "composite z-score": 0.235}, {"smiles": "CS(=O)(=O)CCOC(=O)C1=CC(CCCO)=CC(c2cccs2)N(Cc2cccc(OC(F)(F)F)c2)C=C1C(=O)OCCS(C)(=O)=O", "note": "(stereo not given)", "composite z-score": -0.191}, {"smiles": "NC(=O)NCC#Cc1ccc2c(c1)[C@]1(C(=O)N2)[C@H](c2ccc(O)cc2)N2[C@H](c3ccccc3)[C@H](c3ccccc3)OC(=O)[C@H]2[C@@H]1C(=O)N1CCCCCCC1", "composite z-score": 0.257}, {"smiles": "O=C(CS)NCCCCCNC(=O)[C@H]1C[C@H]2C(=O)N3CCC[C@H]3C(=O)N2[C@H]1c1cccc(OCCO)c1", "composite z-score": 0.0274}, {"smiles": "CO[C@H]1COC(=O)[C@H](C)NC(=O)[C@@H](C)COC(=O)CC=C[C@@H]1C", "composite z-score": -0.434}, {"smiles": "C=CCOC(=O)[C@H]1[C@@H]2C(=O)O[C@@H](c3ccccc3)[C@@H](c3ccccc3)N2[C@@H](c2ccc(OCCOC(=O)[C@H]3C[C@H]4C(=O)N5CCC[C@H]5C(=O)N4[C@H]3c3cccc(OCCO)c3)cc2)[C@]12C(=O)Nc1ccc(I)cc12", "composite z-score": 0.794}, {"smiles": "CCN1C(=O)[C@H]2[C@H]3[C@H](O)[C@H](O)CC(=NOCC=C(C)CCC=C(C)C)[C@H]3CC[C@H]2C1=O", "composite z-score": 0.183}, {"smiles": "CC(C)[C@@H](OCc1ccccc1)[C@H](C)C=NOC[C@@H](C)[C@H](OCc1ccccc1)C(C)C", "composite z-score": -0.131}, {"smiles": "CC=CC1=C(CO)[C@H](O)[C@H]2O[C@H]2[C@H]1O", "composite z-score": 0.0881}, {"smiles": "COc1ccc(COC(=O)NN=C2C[C@@H](O)[C@@H](O)[C@@H]3[C@@H]4C(=O)N(Cc5ccc6c(c5)OCO6)C(=O)[C@@H]4CC[C@@H]23)cc1", "composite z-score": 0.0722}, {"smiles": "CN1C(=O)C2C=CC(C(O)c3ccc(I)cc3)N(NC(=O)OC(C)(C)C)C2C1=O", "note": "(stereo not given)", "composite z-score": -0.0994}, {"smiles": "COc1ccc(COC(=O)NN=C2C[C@@H](O)[C@@H](O)[C@@H]3[C@@H]4C(=O)N(c5ccc(F)cc5F)C(=O)[C@@H]4CC[C@@H]23)cc1", "composite z-score": 0.168}, {"smiles": "CCOC(=O)[C@H](CC(C)C)NC(=O)CCC1CC(OC(=O)NCCc2ccc(F)cc2)CC2(CCCC(COC(=O)NCc3ccccc3)O2)O1", "note": "(stereo not given in full)", "composite z-score": 0.0695}]}]}
